Screening results deposited in PubChem by several laboratories.
WT yeast gro inh = growth inhibition of WT strain, primary screen, mitochondrial fusion inhibitor project, WT and mutant strains, chemical genetic. mitochondrial fusion phenotypic screen. inhibition, % at 10 µM. 2.1% of 190,000 active; in the data active means inhibition above about 58%; tested in S. cerevisiae
L major viab = Leishmania major promastigote growth inhibition, primary screen; Leishmania major promastigotes, resazurin fluorescence viability; inhibition, % at 10 µM; 9% of 200,000 active; AID 1063, 2008; in the data active means inhibition above about 50%;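 further: promastigotes grown with compound for 44 hours at 28 °C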
ROMK primary = ROMK potassium channel modulators, primary screen, cell-based, thallium flux, MLSMR library; ATP-sensitive inward rectifier potassium channel 1 (Homo sapiens), P48048; Tet-inducible ROMK, thallium flux fluorescence; actives lie on both sides; B-score at 10 µM; 2% of 130,000 active;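 active means signal ratio slope over the read window, or its plate-corrected B-score, at least 3 SD from the plate mean, either direction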;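 further: B-score of the F/F0 ratio slope over 7 to 12 s after thallium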
Ins promoter up = insulin promoter activators in MIN6 cells, imaging, high-content screening, mouse beta cells; MIN6 insulin promoter-GFP reporter; stronger effect = higher value; AID 1625, 2009; z-score at 5 µM; 0.3% of 190,000 active;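 active means z-score above 3 at 5 µM with at least 500 cells counted in the well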
INS promoter inh = inhibitors of insulin promoter-driven GFP, primary screen, imaging, TRM-6 cells (human fetal islet line), eGFP reporter, cell count; reporter expression induced with tamoxifen; inhibition, % at 2 µM; 0.9% of 130,000 active;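 active means inhibition above the mean plus 3 SD, with well images judged a real hit on visual review, cut at about 60% in these data, passing the limit was not always enough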
Cl transport mod = KCC2 cotransporter modulators, thallium flux, primary screen, cell-based, HEK293 KCC2, FluoZin-2 fluorescence, MLSMR; KCC2 cells, thallium flux FluoZin-2 fluorescence; Solute carrier family 12 member 5 (Homo sapiens), Q9H2X9; B-score of Tl+ flux slope (higher = more flux/activation; lower = inhibition) at 10 µM; 2.2% of 190,000 active;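 active means thallium flux slope and its plate-corrected score both differing from the plate sample mean at a set confidence after two filtering rounds, in either direction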;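 further: slope of fluorescence scaled to starting intensity during 10 to 20 s after thallium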
Active calls of the source: *; i = inactive; u = inconclusive; x = no result given. Compounds with a hit are over-represented: about 12% of the library has one in this group of screens.

SMILES | WT yeast gro inh | L major viab | ROMK primary | Ins promoter up | INS promoter inh | Cl transport mod
CC1=NN(c2ccc(F)cc2)C(=O)C1C(c1cccc(O)c1)c1c(C)[nH]n(-c2ccc(F)cc2)c1=O (stereo not given) | -6.2 | 71.7* | x | 0.04 | 47.4 | 0.476
CNc1ccc(Br)cc(C(=O)/C=C/c2cc(OC)ccc2OC)c1=O | -7.5 | 88.9* | x | u | -52.8 | -0.0237
O=C(NCC(c1cccs1)N1CCOCC1)c1ccccc1NS(=O)(=O)c1cccc([N+](=O)[O-])c1 (stereo not given) | -14.2 | 1.6 | x | -1.4 | x | -1.46
Cc1cc(=O)oc(C)c1C(=O)NCc1ccccn1 | 3.4 | -6.7 | -0.0249 | -0.4 | 3.0 | -0.775
Cc1cc2c(c(SCC(=O)Nc3ccc(C)c(C)c3)n1)C(=O)OC2 | -2.3 | -1.4 | -1.37 | 0.22 | -47.1 | -1.31
O=C(c1ccc(NC(=S)Nc2ccc(Cl)c(Cl)c2)cc1)N1CCCC1 | 80.5* | -4.7 | x | -0.82 | x | 0.248
CCn1c(SCC(=O)N2CCc3ccccc3C2)nc2c1c(=O)n(C)c(=O)n2C | -2.3 | -6.0 | x | 0.52 | -91.7 | 0.36
O=C(O)CCCC(=O)Nc1ccccc1Br | -3.7 | -6.5 | -0.785 | 0.5 | x | -0.182
Cc1c(/C=C(\CC(=O)O)c2nc3ccccc3s2)cc(C#N)n1C | x | x | x | 0.15 | x | -1.42
CCOC(=O)Cc1c(C)nc2c(-c3ccccc3)cnn2c1C | -2.2 | -0.9 | 0.501 | 0.28 | x | -0.448
Cc1ccc(C=Nc2ccc(N(C)C)cc2)o1 | 3.9 | 80.2* | x | -0.46 | 63.6 | -0.552
O=C1S/C(=C/c2ccc(N3CCOCC3)o2)C(=O)N1Cc1c(F)cccc1Cl | -0.1 | 84.8* | -2.08 | x | -177.8 | i
Cc1cnc(NC(=O)c2cc3c(C)nn(Cc4ccccc4Cl)c3s2)s1 | 5.7 | 60.1* | x | -0.29 | 24.1 | -0.475
CCOC(=O)c1c(NC(=O)C2=C(C)NC(=S)NC2c2ccc(CC)cc2)sc(C)c1C (stereo not given) | 1.2 | 85.3* | -0.402 | -0.17 | 53.3 | 0.82
CCCCn1nc(C(=O)N[C@@H](CCSC)c2nc3ccccc3[nH]2)c2ccccc2c1=O | 16.8 | 22.9 | -1.9 | -1.02 | -25.7 | -1.21
CC(C)(O)C#Cc1ccc(CN2CCN(C3CCCCC3)C(CCO)C2)cc1 (stereo not given) | 1.8 | -0.9 | 0.61 | 0.36 | x | x
Cc1ccc(N2C(S)=C(C#N)C(=O)NC23CCCCC3)cc1 | -37.3 | -1.1 | -0.086 | 0.64 | 23.3 | -0.182
O=C(c1ccc(F)cc1)C1CCN(CCn2c(=S)[nH]c3ccccc3c2=O)CC1 | 11.0 | x | x | 0.01 | x | 7.01*
O=S(=O)(Cc1ccccc1)NCC1CCCN(Cc2ccc3nonc3c2)C1 (stereo not given) | 0.1 | 92.5* | -1.21 | -0.36 | x | 0.254
CC(=O)Nc1cccc(NC(=O)c2cc(Cl)ccc2Cl)c1 | -6.3 | 4.8 | 0.791 | x | -43.8 | -0.0882
Cc1c(C(=O)N2CCN(c3ccc(C(F)(F)F)cn3)CC2)oc2ccccc12 | 70.5* | -10.0 | x | 0.37 | x | 0.754
C/C(=N/NC(=O)Cn1nc2ccccc2n1)c1ccc(F)cc1 | 2.3 | 40.7 | x | 0.63 | 10.3 | -0.924
O=C(Nc1ccc(Cl)cc1C(=O)NCC1CCCO1)c1ccco1 (stereo not given) | 12.2 | 0.2 | x | -0.01 | 75.0* | -0.569
Cc1ccccc1Nc1nc(N)nc(CN(C)Cc2ccccc2Cl)n1 | 3.2 | 50.7* | -0.106 | -2.2 | 0.0 | -1.02
O=C(CSc1nnc(-c2ccc(O)cc2)n1Cc1ccco1)c1ccccc1 | 1.6 | 54.0* | 1.28 | 0.22 | -77.4 | -3.99
SMILES | WT yeast gro inh | L major viab | ROMK primary | Ins promoter up | INS promoter inh | Cl transport mod
O=C(NCCCn1ccnc1)c1nn2c(C(F)(F)F)cc(-c3ccc(Br)cc3)nc2c1Cl | 48.0 | 100.2* | -2.8 | -2.16 | 25.0 | 0.777
COc1ccccc1-n1c(SCC(=O)Nc2cccc(C)c2)nc2c(c1=O)SCC2 | 7.3 | 12.8 | x | -0.92 | x | x
CCCCc1ccc(NC(=S)Nc2ccc(Nc3ccc(OC)cc3)cc2)cc1 | 54.8 | 59.8* | x | -0.82 | x | 0.448
O=C(/C=C/c1ccc(Cl)cc1Cl)Nc1cccc(S(=O)(=O)NC2=NCCCCC2)c1 | 6.8 | 51.5* | x | 0.03 | 0.0 | -0.332
COc1cc(OC)cc(C(=O)NCC(=O)OCC(=O)/C=C2/N(C)c3ccccc3C2(C)C)c1 | 8.7 | 11.3 | -2.31 | -1.53 | x | -1.64
CCc1nnc(NC(=O)CSc2nnc(COc3cccc(C)c3)o2)s1 | -33.1 | -3.8 | x | 1.15 | 75.0* | -3.61
O=C(CN1CCN(c2ccccc2O)CC1)NNC(=O)c1ccc(Cl)cc1 | -24.3 | -6.8 | -0.182 | 0.39 | x | 0.215
Cc1ccc(S(=O)(=O)N2CC3CCCC2C3)cc1 (stereo not given) | x | x | x | -1.03 | x | -0.548
Cc1cc(N2CCN(C)CC2)nc(N2CCOCC2)n1 | -0.2 | 0.6 | -1.24 | -0.43 | -88.6 | x
COc1ccccc1-c1c(C)oc2c(CN3CCN(C)CC3)c(O)ccc2c1=O | -20.7 | 90.2* | -0.231 | x | 12.5 | 0.45
CC1CN(C2CCN(C(=O)c3ccccc3Cl)CC2)CC(C)O1 (stereo not given) | -19.4 | 88.4* | 0.813 | 0.15 | x | x
COc1ccc(-c2[nH]c(-c3ccc(F)cc3)nc2SCC(=O)NC2CCCC2)cc1 | -24.6 | 76.5* | -1.3 | -0.42 | 9.5 | -0.018
Cc1ccc(C)c(NC(=S)N2CCC(N(C)CC3CCCO3)CC2)c1 (stereo not given) | -4.6 | 90.9* | 0.233 | 0.34 | -16.7 | -0.00723
COc1ccc(N2C(=O)CC(N(Cc3ccc(S(N)(=O)=O)cc3)C(C)=O)C2=O)cc1 (stereo not given) | -4.5 | -1.2 | 0.986 | 0.13 | -38.5 | 0.895
O=C(Nc1ccc2snnc2c1)N1CCCCC1 | -4.9 | 4.7 | 0.316 | 0.32 | x | 1.23
COc1cccc(-n2ccnc2SCC(=O)N2CCc3ccccc32)c1 | -3.2 | -5.1 | x | -0.66 | 9.3 | -0.701
O=S(=O)(Cc1ccccc1)NCC1CCCN(Cc2ccc(F)c(F)c2)C1 (stereo not given) | -6.3 | 89.8* | 0.619 | -0.37 | x | -0.0363
CCNC(=S)N(Cc1ccco1)Cc1cc2cc(OCC)ccc2[nH]c1=O | 5.0 | 33.1 | 0.181 | 0.11 | x | -0.41
Cc1csc(NC(=O)CSc2nnc(C)s2)n1 | 11.0 | -5.9 | 0.0208 | 0.02 | 15.2 | -0.158
O=C(c1ccc(F)cc1)N1CCN(C2CCC(c3ccccc3)CC2)CC1 (stereo not given) | -53.8 | 91.8* | -0.115 | -0.65 | x | 0.203
O=C(NCc1ccc2c(c1)OCO2)c1cc([N+](=O)[O-])ccc1N1CCCCC1 | 17.2 | 5.8 | 1.62 | -0.02 | -144.1 | 0.413
COc1ccc(C(CC(=O)Nc2cc(OC)cc(OC)c2)n2cccc2)cc1 (stereo not given) | 9.2 | 96.0* | 1.49 | -0.85 | 27.8 | -1.07
CC1(C)CC(=O)c2sc(NC(=O)c3ccc4ncsc4c3)nc2C1 | 2.9 | 1.9 | x | 1.11 | x | -2.33
O=C(CNCC1CCCCC1)Nc1cccc(S(=O)(=O)N2CCOCC2)c1 | -5.8 | 79.3* | -0.886 | 0.37 | x | -0.0569
O=c1[nH]c(N/N=C\c2ccc3c(c2)OCO3)nc2ccccc12 | 8.8 | 51.2* | 0.812 | -1.04 | x | 0.017
N=C1/C(=C/c2ccc(-c3cccc(C(=O)O)c3)o2)C(=O)N=C2SC=C(c3ccccc3)N12 | -22.8 | -13.0 | 2.26* | 0.26 | x | -4.53
CCOC(=O)C1CCN(C(=S)Nc2ccc(Cl)cc2C)CC1 | 10.3 | -0.3 | 0.173 | -0.52 | 33.3 | 0.267
O=C(COc1ccc(Cl)cc1Cl)NC(=S)N1CCCc2ccccc21 | -2.6 | 6.8 | -0.554 | 0.56 | -21.7 | 20.7*
